This is a sample that favours compounds with a hit; in the whole collection about 2.9% have one here.
PLCb3 inh: inhibitors of human phospholipase C beta3; Purified PLC-beta3, fluorogenic substrate, fluorescence; inhibition, % at 12.2 µM; Q01970; AID 720704; hit rate 0.18% among 370,000
ADAM10 inh: inhibitors of human ADAM10; O14672; recombinant ADAM10, EDANS/DABCYL FRET peptide cleavage, 3 h; inhibition, % at 7 µM; hit rate 0.62% among 370,000;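 active = inhibition above a per-campaign cutoff equal to the mean of compounds falling between control-based bounds plus 3 SD, cut at about 20% in these data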
PLCg1 inh: PLC-gamma1 (human) inhibition, primary screen. P19174. purified PLC-gamma1, fluorogenic substrate, fluorescence. inhibition, % at 12.2 µM. hit rate 0.84% among 370,000; in the data active = inhibition above about 9.5%
proKLK7 act: activates the human kallikrein-7 zymogen; hit rate 0.9% among 370,000; activation, % at 7 µM; purified proKLK7, EDANS-DABCYL substrate fluorescence; 100% is mature enzyme control, 0% vehicle;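 active = activation above the mean of all tested compounds plus 3 SD, computed per campaign excluding outliers beyond control limits, cut at about 13% in these data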
Target sequence (P49862 whole entry, looked up): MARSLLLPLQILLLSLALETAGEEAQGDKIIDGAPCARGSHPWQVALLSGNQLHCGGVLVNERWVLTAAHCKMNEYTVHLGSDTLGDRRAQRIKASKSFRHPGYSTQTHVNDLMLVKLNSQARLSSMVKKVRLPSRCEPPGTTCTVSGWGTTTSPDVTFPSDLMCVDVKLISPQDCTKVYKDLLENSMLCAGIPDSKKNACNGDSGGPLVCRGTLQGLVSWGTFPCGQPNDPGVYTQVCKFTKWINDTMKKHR
ADAM17 inh: inhibits human ADAM17 | recombinant ADAM17, EDANS/DABCYL FRET peptide cleavage | P78536 | hit rate 0.83% among 370,000 | inhibition, % at 6.95 µM;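 active = inhibition above the mean of compounds lying between control limits plus 3 SD, set per campaign, cut at about 8.5% in these data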
PLCg1 ctr: inhibits human PLC-gamma1 in PLC-beta3 counter-screen; shares compounds with PLCg1 inh; hit rate 3.1% among 3,300; purified PLC-gamma1, fluorogenic substrate, fluorescence; inhibition, % at 12.3 µM; in the data active = inhibition above about 9.5%
PLCb3 confirm: human PLC-beta3 inhibition, confirmation | shares compounds with PLCg1 inh | purified PLC-beta3, fluorogenic substrate fluorescence | inhibition, % at 12.3 µM | hit rate 1% among 3,300 | AID 743261
Hits are given with their value; 0 = inactive; - = no result shown. Cut-off read from the data, not from the text of the source, unless noted: active = inhibition above about 11%; inactive = the rest.

SMILES	PLCb3 inh	ADAM10 inh	PLCg1 inh	proKLK7 act	ADAM17 inh	PLCg1 ctr	PLCb3 confirm
CC1=C(C)C(OCCCl)N(c2cc(O)c(Cl)cc2F)C1=O (stereo unspecified)	0	0	0	0	0	-	-
C[C@H](CO)N1C[C@H](C)[C@H](CN(C)S(C)(=O)=O)OCc2ccccc2-c2c(n(C)c3ccccc23)C1=O	0	0	0	0	0	-	-
Cc1cc(C)nc(SCc2nnc(SCC(=O)Nc3nc(-c4ccccc4)cs3)n2-c2ccccc2)n1	0	0	11	0	0	0	0
Cc1cc(C(=O)OCC(=O)c2cccc([N+](=O)[O-])c2)c2ccccc2n1	14	0	0	0	0	0	0
CCCCNC(=O)NC(C(=O)OC)C12CC3CC(CC(C3)C1)C2 (stereo unspecified)	0	0	13	0	0	0	0
O=C1CC(N2CCN(Cc3ccccc3)CC2)C(=O)N1c1ccccc1 (stereo unspecified)	0	0	10.9	0	0	0	0
CCOC(=O)c1ccc(-c2ccc3oc(-c4ccsc4)cc(=O)c3c2)cc1F	0	0	10	0	0	0	0
CCc1cccc(C)c1NC(=O)COC(=O)CCn1c(C)csc1=O	0	0	0	0	0	-	-
O=C(NC1C2CC3CC(C2)CC1C3)C1CCCCC1 (stereo unspecified)	0	0	16	0	8.6	0	0
O=C(NCCc1cn[nH]c1)C1CCC(=O)N(CCc2cccc(F)c2)C1 (stereo unspecified)	0	0	0	0	0	-	-
Cc1ccc(-n2nnnc2-c2cnc(-c3cccnc3)nc2C(F)(F)F)cc1	0	0	10	0	0	0	0
O=C1CCCC2=C1C(c1ccc(O)c(O)c1)c1c(ccc3ncccc13)N2 (stereo unspecified)	0	0	0	0	0	-	-
CCC(=O)c1ccc(OCC(O)CN2CCN(S(=O)(=O)N3CCCCC3)CC2)cc1 (stereo unspecified)	0	0	9.6	0	0	0	0
Cc1ccc(Cn2nnc3c2-c2ccccc2S(=O)(=O)N(C2CC2)C3)cc1	0	0	0	0	0	-	-
O=C(NCc1cccs1)C1CCN(C(=O)NCc2ccccc2)CC1	0	0	0	0	0	-	-
O=S(=O)(c1ccccc1)N1N=C(c2cccs2)CC1c1ccc(F)cc1 (stereo unspecified)	12	0	0	0	0	0	0
Cc1ccc(CNC(=O)CCCN2C(=S)NC(C)(C)CC2C)cc1 (stereo unspecified)	0	0	0	0	0	-	-
NS(=O)(=O)c1cccc(NC(=O)COC(=O)C2CCN(S(=O)(=O)c3cccs3)CC2)c1	0	0	9.7	0	0	0	0
CCCCC(=O)N1CCN(C(=O)c2ccc3nc(C)n(C4CCCC4)c3c2)CC1	0	0	0	0	0	-	-
COc1ccc(OC)c(S(=O)(=O)NC(=O)C2(C)CCN2C(=O)CC2CCCC2)c1 (stereo unspecified)	0	0	11	0	0	0	0
CC(C)(C)c1ccc(S(=O)(=O)NCC2CCCO2)cc1 (stereo unspecified)	0	0	0	0	0	-	-
CC1Cc2nc(SCC(=O)N3CCOCC3)n(-c3ccccc3)c(=O)c2S1 (stereo unspecified)	0	0	0	0	0	-	-
O=C(COC(=O)c1ccccc1O)NNC(=O)c1ccc(Br)cc1	0	0	0	0	0	-	-
Cc1ccc(C2OC(=O)c3ccccc32)cc1 (stereo unspecified)	0	0	9.6	0	0	0	0
COC(=O)/C=C1\S/C(=N/NC(=O)c2ccc(OC)cc2)NC1=O	0	0	0	0	0	-	-
SMILES	PLCb3 inh	ADAM10 inh	PLCg1 inh	proKLK7 act	ADAM17 inh	PLCg1 ctr	PLCb3 confirm
CC(C)C[C@@H](CN1CCC[C@H]1CN1C(=O)C(=O)NC[C@@H]1Cc1ccc(O)cc1)N1C[C@H](Cc2ccc(O)cc2)N(CC2CCCCC2)C(=O)C1=O	0	0	0	0	0	-	-
CCc1c(C)[nH]n(CCC#N)c1=O	0	0	0	0	0	-	-
O=C(CCC1CCCC1)Nc1ccon1	0	0	12	0	0	0	0
CC(C)NC(=O)C1(C)CCCN1Cc1ccccc1C#N (stereo unspecified)	0	0	11	0	0	0	0
CCN1CCN(C(=O)c2ccc(COc3cccc(Cl)c3)o2)CC1	0	0	0	0	0	-	-
O=[N+]([O-])c1ccc(CN2CCN(c3ccccc3Cl)CC2)o1	0	0	0	0	0	-	-
O=C(CSc1nc2c(c(C(F)(F)F)n1)CCc1ccccc1-2)NCc1ccc(F)cc1	13	0	13	0	0	0	0
